± gives the standard deviation. The full ranking holds about 5,500 sequences; the median of “pre-steady-state target cleavage rate” is about 0.1, and the highest 2% start at about 0.64. Shown is part of a subset that was picked to be rich in the highest values.

The subject of the assay is MIWI (PIWIL1) piRISC loaded with piRNA #2 (30 nt). The experiment in a line: pre-steady-state target cleavage rate (min^-1); MIWI and MILI are mouse PIWI proteins and EfPiwi is from a freshwater sponge; tags in brackets are library labels; higher = faster piRNA-guided slicing of the target. The conditions noted are these: guide: piRNA #2 5'p-UUAGGUAACCCAGUAGAUCCAGAGGAAUUC; auxiliary factor: 500 nM mouse GTSF1. The procedure, abridged:
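Sequencing of uncleaved targets, normalised to depth and to weakly complementary targets, was the readout of this Cleave-'n-Seq assay. A transcribed, DNA-blocked target RNA library (0.1 nM) was mixed with 1 nM active affinity-purified piRISC carrying one synthetic guide, with or without 500 nM GTSF1 partner protein, in HEPES–potassium acetate buffer at 33 °C for 0–8 or 0–960 min. Three trials were pooled, k3 was capped at 0.0001 min^-1, and a burst-and-steady-state fit gave the pre-steady-state cleavage rate.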
For CAAUUCCUCUCGGAUCUACUGGGUUACCUAA, the “pre-steady-state target cleavage rate” value was 0.506 ± 0.065.

CUAUUCCUCUUGGAUCUACUGGGUUACCUAA: the “pre-steady-state target cleavage rate” value stood at 0.433 ± 0.046.

CUUAACCUCUGGAUCUACUGGGUAUGCUAA: the “pre-steady-state target cleavage rate” value turned out to be 0.0233 ± 0.0061.

As to CAAUACGUCUGGAUCUACUGGGUUACCUAA, the “pre-steady-state target cleavage rate” value stood at 0.494 ± 0.053.

On to CUUAAGGUCUUGGAUCUACUGGGUUACCUAA, for which the “pre-steady-state target cleavage rate” value was determined as 0.291 ± 0.03.

In the case of CUUAUCCUCUCGAUCUACUGGGUUACGUAA, the “pre-steady-state target cleavage rate” value came to 0.728 ± 0.046.

Regarding CAAUUCCUCUGAUCUACUGGGUUACCUAA, the “pre-steady-state target cleavage rate” value amounted to 0.528 ± 0.061.

Take GUAUUCCUCUGGAUCUACUGGGUUACGUAA: the “pre-steady-state target cleavage rate” value stood at 0.377 ± 0.057.

GAAUUCCUCUGGAUCUACUGGGUUACCAUA: the “pre-steady-state target cleavage rate” value was found to be 0.364 ± 0.05.

In the case of CAAUUCCUCUGGAUCUACUGGUUACCUAA, the “pre-steady-state target cleavage rate” value was determined as 0.19 ± 0.046.

For CUUAAGGACAGGAUCUACUGCGUUACCUAA, the “pre-steady-state target cleavage rate” value was 0.0331 ± 0.017.

For CUUAUCGUCUGGAUCUACUGGGUUACCUUA, the “pre-steady-state target cleavage rate” value stood at 0.295 ± 0.066.

Consider CUAUUCCUCUGGAUCUACUGCGUUACCUAA, for which the “pre-steady-state target cleavage rate” value was found to be 0.521 ± 0.065.

On to CUUAAGGAGUGGAUCUACUGGGUUGCCUAA, for which the “pre-steady-state target cleavage rate” value is 0.0417 ± 0.011.

Take CUUAUCCAUCUGGAUCUACUGGGUUACCUAA: the “pre-steady-state target cleavage rate” value came to 0.508 ± 0.051.

As for CUAUUCCUGUGGAUCUACUGGCUUACCUAA, the “pre-steady-state target cleavage rate” value was found to be 0.0662 ± 0.017.

Turning to CUUAUCCUCUGGAACUACUGGGUUACCUUA, the “pre-steady-state target cleavage rate” value was found to be 0.254 ± 0.03.

As to CUUAUCCUCUGGUUCUACUGCGUUACCUAA, the “pre-steady-state target cleavage rate” value was 0.455 ± 0.04.

For CUAUUCCUCUGGAUUCUACUGGGUUACCUAA, the “pre-steady-state target cleavage rate” value came out at 0.346 ± 0.047.

Take CUUUACCUCUGGUUCUACUGGGUUACCUAA: the “pre-steady-state target cleavage rate” value was 0.514 ± 0.043.

Turning to CUUAAGGACUGGAUCUACUGGGUUAACUAA, the “pre-steady-state target cleavage rate” value is 0.116 ± 0.042.

As to CUUAACCUCUGGAUCAACUCGGUUACCUAA, the “pre-steady-state target cleavage rate” value was 0.0679 ± 0.013.

For CUUAAGUUCUGGAUCUACUGGGUUACCUAA, the “pre-steady-state target cleavage rate” value came to 0.274 ± 0.04.

For the sequence CUUAACCUCUGGAUCUUCUGGGUUUCCUAA, the “pre-steady-state target cleavage rate” value came out at 0.042 ± 0.0092.

Regarding GAAUUCCUCUGGAUCUACUGGGUUACAUAA, the “pre-steady-state target cleavage rate” value is 0.64 ± 0.057.

CUUUUCCUCUCGUUCUACUGGGUUACCUAA: the “pre-steady-state target cleavage rate” value was 0.519 ± 0.041.

As to GAAUUCCUCUGGUCUACUGGGUUACCUAA, the “pre-steady-state target cleavage rate” value was 0.301 ± 0.059.

As to CUUAAGGAGACCUAGUUCUGGGAUACCUAA, the “pre-steady-state target cleavage rate” value is under 0.0001.

For the sequence “CAAUUCCUCUGGAUCUAGACCCAAUGGAUA [g14:g29:cont:t1A]”, the “pre-steady-state target cleavage rate” value was under 0.0001.

Consider CUUAACCUGUGGAACUACUGGGUUACCUAA, for which the “pre-steady-state target cleavage rate” value came to 0.177 ± 0.048.

On to GAAUUCCUCAGGAUCUACUGGGUUACGUAA, for which the “pre-steady-state target cleavage rate” value came to 0.738 ± 0.062.

For CUUAAGCUCUGGAUCUACUGGGUAACCAAA, the “pre-steady-state target cleavage rate” value amounted to 0.0234 ± 0.0094.

As to CAAUUCCUCUGGUUCUACUCGGUUACCUAA, the “pre-steady-state target cleavage rate” value is 0.167 ± 0.014.

GAAUUCCUCUCCAUCUACUGGGUUACCUAA: the “pre-steady-state target cleavage rate” value amounted to 0.706 ± 0.051.

Consider GAAUUCCUCUGGAUCUACUGUGGUUACCUAA, for which the “pre-steady-state target cleavage rate” value came to 0.00388 ± 0.0038.

With CUUUUCCUCUGGUUCUACUGGGUUACCUAA, the “pre-steady-state target cleavage rate” value was 0.621 ± 0.042.

Regarding CAAUUCCUCUGGAUCUACUGGGUUAACUAA, the “pre-steady-state target cleavage rate” value is 0.386 ± 0.098.

Turning to CUAUUCCUCUGGUUCUACUGGGUUACCUAA, the “pre-steady-state target cleavage rate” value amounted to 0.711 ± 0.043.

Regarding CUAUUCGUCUGGAUCUACUGGGUUACCAAA, the “pre-steady-state target cleavage rate” value came out at 0.36 ± 0.064.

As for CUAUUCCUCUGGAUCUACUGGGUUACAUAA, the “pre-steady-state target cleavage rate” value was determined as 0.739 ± 0.051.

Take GAAUUCCUCUGGAUCUACUGGCUAACCUAA: the “pre-steady-state target cleavage rate” value was 0.0225 ± 0.0083.

For the sequence CUUAAGCUCUGCAUCUACUGGGUUAGCUAA, the “pre-steady-state target cleavage rate” value was 0.182 ± 0.027.

In the case of CUAUUCCUGUGGAUCUACUGGGUUACGUAA, the “pre-steady-state target cleavage rate” value is 0.47 ± 0.052.

Regarding CAAUUCCUGACGAUCUACUGGGUUACCUAA, the “pre-steady-state target cleavage rate” value is 0.212 ± 0.034.

As for CAAUUCCUCUGGAUCUACUGGGUUACGUAA, the “pre-steady-state target cleavage rate” value was 0.598 ± 0.065.

Consider GAAUUCCUCUGGAUCUACUCGCUUACCUAA, for which the “pre-steady-state target cleavage rate” value came out at 0.00392 ± 0.0028.

For CUAUUCCUCUCGAUCAACUGGGUUACCUAA, the “pre-steady-state target cleavage rate” value is 0.637 ± 0.047.

Consider CUUAUCCUGUGGAUCUACUGGGUUACCUAA, for which the “pre-steady-state target cleavage rate” value was 0.443 ± 0.056.

As for CUUAUCCUCUGGAUCUACUGCGUUACCUAA, the “pre-steady-state target cleavage rate” value came to 0.498 ± 0.055.

For CUUAUCCUCUCGAUCUACUGGGUUACCAAA, the “pre-steady-state target cleavage rate” value was found to be 0.542 ± 0.041.

Consider GAAUUCCUCUAGAUCUACUGGGUUACCUAA, for which the “pre-steady-state target cleavage rate” value was determined as 0.731 ± 0.05.

For CAAUUCCUCUGGUUCUACUGGGUUUCCUAA, the “pre-steady-state target cleavage rate” value was found to be 0.951 ± 0.36.

On to CUUUUCCUCUCGAUCUACUGGCUUACCUAA, for which the “pre-steady-state target cleavage rate” value was determined as 0.201 ± 0.016.

With CUUUUCCUCUGGAUCUACUGUGUUACCUAA, the “pre-steady-state target cleavage rate” value is 0.751 ± 0.048.

For the sequence CUUAUCCUCUGGAUCUACUGGAUUACCUAA, the “pre-steady-state target cleavage rate” value turned out to be 0.402 ± 0.049.

As for GAAUUCCUGUGGAUCUACUGCGUUACCUAA, the “pre-steady-state target cleavage rate” value was determined as 0.362 ± 0.053.

With GAAUUCCUCUCGAUGUACUGGGUUACCUAA, the “pre-steady-state target cleavage rate” value is 0.645 ± 0.052.

GAAUUCCUCUGGAUCUACUCGGUUACGUAA: the “pre-steady-state target cleavage rate” value came out at 0.155 ± 0.021.

For CUAUUCCACUGGAUCUACUGCGUUACCUAA, the “pre-steady-state target cleavage rate” value stood at 0.542 ± 0.056.

In the case of CAAUUCCUCUGGUUCUACUGGGUUACCUAA, the “pre-steady-state target cleavage rate” value is 0.868 ± 0.05.

As for CAAUUCCUCAGCAUCUACUGGGUUACCUAA, the “pre-steady-state target cleavage rate” value came out at 0.437 ± 0.044.

For the sequence “CUUAUCCUCUGGAUCUACUGGGUUACCUAA [g2:g26:cont:t1A]”, the “pre-steady-state target cleavage rate” value was found to be 0.414 ± 0.063.

With CUAUUCCUCUCGAUCUACUGGGUUACCUAA, the “pre-steady-state target cleavage rate” value worked out at 0.734 ± 0.063.

For the sequence CUUUUCCUCUGGAUCUACUGCGUUAGCUAA, the “pre-steady-state target cleavage rate” value was determined as 0.142 ± 0.048.

Turning to CUAAUCCUCUGGAUCAACUGGGUUACCUAA, the “pre-steady-state target cleavage rate” value is 0.381 ± 0.043.

For CUUUUCCUCUGGUUCUACUGGGUUUCCUAA, the “pre-steady-state target cleavage rate” value is 0.522 ± 0.19.

For the sequence CUUUUCCUCUGGACCUACUGGGUUACCUAA, the “pre-steady-state target cleavage rate” value amounted to 0.157 ± 0.02.

As for GAAUUGCUCUGGAUCUACUGGCUUACCUAA, the “pre-steady-state target cleavage rate” value was determined as 0.0382 ± 0.014.

CAAUUCCUCUGGAUCUACUGUGUUACCUAA: the “pre-steady-state target cleavage rate” value stood at 0.751 ± 0.075.

Regarding CUUAAGGUCUGGAUCUACUGCGUUUCCUAA, the “pre-steady-state target cleavage rate” value turned out to be 0.0557 ± 0.014.

Consider CUAUUCCUCUGGAUCUACUGGGUUACCUAAA, for which the “pre-steady-state target cleavage rate” value amounted to 0.333 ± 0.047.

In the case of GAAUUCCUCUGGAUCUACUGGGUUAACUAA, the “pre-steady-state target cleavage rate” value was 0.674 ± 0.059.

As for CAAUUCCUCUGGAUACUACUGGGUUACCUAA, the “pre-steady-state target cleavage rate” value came out at 0.519 ± 0.068.
